Measurements taken from PubChem BioAssay (NCI).
About 83,000 compounds went through this panel and 20% of them were active in at least one assay; those are over-represented in the sample as a whole.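 Single-dose data. Exposure time 48 hours. Values below 10 considered active.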 Activity calls are given as the source filed them.

Tests used:
Experiment in all cases: NCI-60 one-dose screen, 48 h (100 = growth as untreated, 0 = no growth, -100 = all killed)
Conditions in all cases: 10 µM unless noted
T-47D breast = test system: T-47D breast
BT-549 breast = test system: BT-549 breast
SW-620 colon = test system: SW-620 colon
MCF7 breast = test system: MCF7 breast
HCT-116 colon = test system: HCT-116 colon
HCC-2998 colon = test system: HCC-2998 colon
KM12 colon = test system: KM12 colon
MDA-MB-435 melanoma = test system: MDA-MB-435 melanoma

Measured: growth

COc1ccc(-c2cc(-c3cccnc3)nc3sc4c(=O)n(-c5ccc(C)cc5)cnc4c23)cc1OC
inactive: T-47D breast 98.7% | BT-549 breast 100% | SW-620 colon 96.2% | MCF7 breast 97% | HCT-116 colon 99.1% | HCC-2998 colon 109% | KM12 colon 101%

Nc1ccc(Nc2nccc(-c3ccc4ccccc4c3)n2)cc1
inactive: T-47D breast 57.1% | BT-549 breast 57.7% | MCF7 breast 19% | HCT-116 colon 26.2% | HCC-2998 colon 71.9% | KM12 colon 27.2%
active: MDA-MB-435 melanoma 8.53%

Oc1ccc(Nc2nccc(-c3ccc4ccccc4c3)n2)cc1
active: MDA-MB-435 melanoma 8.01%
inactive: T-47D breast 48.7% | BT-549 breast 48.2% | MCF7 breast 20.2% | HCT-116 colon 23.2% | HCC-2998 colon 60.4% | KM12 colon 27.4%

CCOC(=O)N1CCN(c2nc(Nc3cc(C)[nH]n3)c3ccccc3n2)CC1
inactive: T-47D breast 37.4% | BT-549 breast 56.8% | SW-620 colon 41.8% | MCF7 breast 27.5% | HCT-116 colon 34.1% | HCC-2998 colon 69% | KM12 colon 21.4%

CCN(C(=O)CN1CCN(c2cc3c(cc2F)c(=O)c(C(=O)O)cn3CC)CC1)c1nc(-c2ccccc2)cs1
active: BT-549 breast 3.3% | MCF7 breast 7.6%
inactive: T-47D breast 11.9% | SW-620 colon 13.9% | HCT-116 colon 14% | HCC-2998 colon 19.6% | KM12 colon 12.7%

COc1ccc2nc3cc(Cl)ccc3c(NCCNCC(O)CO)c2c1 (stereo not drawn)
inactive: T-47D breast 21.7% | BT-549 breast 44.3% | MDA-MB-435 melanoma 28.3% | HCC-2998 colon 44.8% | KM12 colon 20.7%
active: MCF7 breast 9.17% | HCT-116 colon 9.6%

COc1ccc(C2CC(=O)Nc3c2c(C)nn3-c2nc3ccccc3[nH]2)cc1 (stereo not drawn)
inactive: T-47D breast 111% | BT-549 breast 113% | MDA-MB-435 melanoma 99.9% | MCF7 breast 91.6% | HCT-116 colon 108% | HCC-2998 colon 112% | KM12 colon 30.4%

CCCCN(CCCC)Cc1c(C)[nH]c2cc(OC)ccc2c1=O
inactive: T-47D breast 95.7% | BT-549 breast 108% | SW-620 colon 101% | MCF7 breast 94.8% | HCT-116 colon 95.2% | HCC-2998 colon 94.6% | KM12 colon 104%

CCN(CC)CCCNc1cccc2c(SCc3ccccc3)ccnc12
inactive: T-47D breast 103% | BT-549 breast 74.8% | SW-620 colon 55% | MCF7 breast 98.6% | HCT-116 colon 75% | HCC-2998 colon 25.4% | KM12 colon 34%

Cn1c2c(Cl)c(Cl)ccc2c2ccn3c(=O)c4ccccc4nc3c21
inactive: T-47D breast 85% | BT-549 breast 86.4% | SW-620 colon 99.1% | MCF7 breast 96.2% | HCT-116 colon 90% | HCC-2998 colon 100% | KM12 colon 103%

O=C(Cn1cc(CN2C(=O)c3ccccc3S2(=O)=O)nn1)Nc1ccc([N+](=O)[O-])cc1Cl
inactive: T-47D breast 76.9% | BT-549 breast 103% | MDA-MB-435 melanoma 103% | MCF7 breast 83% | HCT-116 colon 103% | HCC-2998 colon 98.4% | KM12 colon 93.8%

Fc1ccc(Cc2ccc(F)cc2)cc1
inactive: T-47D breast 101% | BT-549 breast 128% | MDA-MB-435 melanoma 114% | MCF7 breast 99% | HCT-116 colon 102% | HCC-2998 colon 114% | KM12 colon 108%

CCOC(=O)c1ccc2c(c1)nc(/C=C/c1ccc(Cl)cc1)n2-c1cc(C(C)(C)C)[nH]n1
inactive: T-47D breast 56.2% | BT-549 breast 57.4% | SW-620 colon 64.9% | MCF7 breast 42.4% | HCT-116 colon 52% | HCC-2998 colon 88.4% | KM12 colon 54%

Oc1c(Cl)cc(Cl)cc1CNc1nccnn1
inactive: T-47D breast 105% | BT-549 breast 105% | SW-620 colon 102% | MCF7 breast 99.2% | HCT-116 colon 98.1% | HCC-2998 colon 98.6% | KM12 colon 93.1%

CC(=O)O[C@H]1CC[C@]2(C)[C@H]3CC[C@@H]4[C@H]5[C@H](C(C)C)CC[C@]5(C(=O)OCC(CO)(CO)N=C(N)N)CC[C@@]4(C)[C@]3(C)CC[C@H]2C1(C)C
inactive: T-47D breast 44.6% | BT-549 breast 108% | MDA-MB-435 melanoma 22.6% | KM12 colon 17.4%
active: MCF7 breast 4.01% | HCT-116 colon -76.1% | HCC-2998 colon -60.9%

Oc1ccccc1N=Cc1c(O)ccc2ccccc12
inactive: T-47D breast 63% | BT-549 breast 54.5% | MDA-MB-435 melanoma 79.1% | MCF7 breast 70.4% | HCT-116 colon 70.6% | HCC-2998 colon 92.4% | KM12 colon 59.1%

CN1CCN(Cc2ccc(NC(=O)c3[nH]ncc3Nc3ncnc4[nH]ccc34)cc2)CC1
active: BT-549 breast -76.2% | SW-620 colon 5.63% | MCF7 breast 9.25% | HCT-116 colon 2.81% | HCC-2998 colon -14.2% | KM12 colon 3.42%
inactive: T-47D breast 21.7%

COc1ccc(S(=O)(=O)NCCNc2nccc(-c3c(-c4cccc([N+](=O)[O-])c4)nc4sccn34)n2)cc1
inactive: T-47D breast 44.4% | BT-549 breast 72.1% | MDA-MB-435 melanoma 77.9% | MCF7 breast 61.3% | HCT-116 colon 90% | HCC-2998 colon 128% | KM12 colon 44.8%

CC(=O)C1=C(O)C=C2Oc3c(C(=O)/C=C/c4cc(Cl)cc(Cl)c4)c(O)c(C)c(O)c3[C@]2(C)C1=O
active: T-47D breast -24.4% | BT-549 breast -19.9% | SW-620 colon 0.897% | MCF7 breast -10.6% | HCT-116 colon -15.9% | HCC-2998 colon -46.9% | KM12 colon -6.77%

O=C([C@@H](COCc1ccccc1)N1C(=O)[C@@H](N2C(=O)OC[C@@H]2c2ccccc2)[C@H]1/C=C/c1ccccc1)N1CCC(CCN2CCCCC2)CC1
inactive: T-47D breast 77.2% | BT-549 breast 90% | SW-620 colon 98% | MCF7 breast 74.9% | HCT-116 colon 83.1% | HCC-2998 colon 84% | KM12 colon 97.1%

COc1cc(-c2cc(-c3nc4ccc(Cl)cc4[nH]3)[nH]n2)cc(OC)c1OC
inactive: BT-549 breast 22.4% | SW-620 colon 78.7% | MCF7 breast 47% | HCT-116 colon 49.4% | HCC-2998 colon 89% | KM12 colon 47%
active: T-47D breast 0.183%

Cc1cc(=O)oc2cc(Oc3nc(-c4ccc(Cl)cc4)cn4c(-c5ccc(Cl)cc5)cnc34)ccc12
inactive: T-47D breast 104% | BT-549 breast 89.4% | SW-620 colon 66.7% | MCF7 breast 73.1% | HCT-116 colon 92.1% | HCC-2998 colon 106% | KM12 colon 81.2%

Cc1cc2c(cc1C)NC1=C(N2)OC(c2c3ccccc3cc3ccccc23)C1=O (stereo not drawn)
active: BT-549 breast 0.106% | MDA-MB-435 melanoma -7.13% | MCF7 breast 5.73% | HCT-116 colon -5.82% | HCC-2998 colon 7.57% | KM12 colon 9.94%
inactive: SW-620 colon 19.3%

O=C1/C(=C\c2cn(C(=O)c3ccc(Cl)cc3)c3ccccc23)c2ccccc2N1c1c(Cl)cccc1Cl
inactive: T-47D breast 92.5% | BT-549 breast 107% | SW-620 colon 105% | MCF7 breast 95.7% | HCT-116 colon 94.1% | HCC-2998 colon 102% | KM12 colon 111%

Nc1ccc(N2CCOCC2)cc1
inactive: T-47D breast 88.1% | BT-549 breast 82.1% | SW-620 colon 111% | MCF7 breast 88.8% | HCT-116 colon 98% | HCC-2998 colon 96.9% | KM12 colon 115%

O=C1C=CC(Nc2ccccc2[N+](=O)[O-])C1Nc1ccccc1[N+](=O)[O-] (stereo not drawn)
inactive: KM12 colon 58.3%
active: BT-549 breast -58.7% | MDA-MB-435 melanoma 8.78% | SW-620 colon -71.6% | MCF7 breast -77.3% | HCT-116 colon -89.5% | HCC-2998 colon 6.76%

Cc1ccc(Nc2nc(N)nc(Nc3ccc4ccccc4c3)n2)cc1
inactive: T-47D breast 36.2% | BT-549 breast 48.1% | SW-620 colon 23.5% | MCF7 breast 29.6% | HCT-116 colon 21.8% | HCC-2998 colon 77.5% | KM12 colon 25.1%

C=C(CN1CCN(c2cccc(C(F)(F)F)n2)CC1)c1ccc(C(=O)Nc2ccccc2N)cc1
inactive: BT-549 breast 22.8% | SW-620 colon 55.2% | HCT-116 colon 15.5%
active: MDA-MB-435 melanoma -9.74% | MCF7 breast 1.51% | HCC-2998 colon -41% | KM12 colon -3.75%

CC/C=C\C[C@H](O)C/C=C1/C(=O)C=C[C@@H]1C/C=C\CCCC(=O)NC
active: T-47D breast -0.635% | BT-549 breast -4.05% | SW-620 colon 7.47% | MCF7 breast 8.89% | HCT-116 colon -65% | HCC-2998 colon -90.7% | KM12 colon -44.3%
